This is a sample that favours compounds with a hit; in the whole collection about 2.3% have one here.
Mcl1 Bid PPI – disrupts binding of human Mcl-1 to Bid peptide | Q07820 | TR-FRET Mcl-1/Bid-Dy647 peptide binding, 1536-well | inhibition, % at 21.7 µM | hit rate 0.97% among 220,000;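 active = compounds that cut the binding signal by more than half at the single screening dose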;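 note: His-tagged Mcl-1 with europium anti-His antibody binding Bid BH3 peptide; 0% = Mcl-1 plus peptide wells and 100% = peptide-only wells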
BCLXL inh – inhibitors of human Bcl-xL. Q07817. GST-Bcl-xL / FITC-Bim BH3 peptide fluorescence polarization. inhibition, % at 10.9 µM. hit rate 0.7% among 320,000;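 active = inhibition above the mean of all tested compounds plus 3 SD, cutoff set per campaign, cut at about 30% in these data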;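 note: 0% = DMSO wells and 100% = unlabeled Bim-BH3 peptide competitor; inhibitors lower millipolarization by displacing the labeled peptide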
Target sequence (Q07817 whole entry, looked up): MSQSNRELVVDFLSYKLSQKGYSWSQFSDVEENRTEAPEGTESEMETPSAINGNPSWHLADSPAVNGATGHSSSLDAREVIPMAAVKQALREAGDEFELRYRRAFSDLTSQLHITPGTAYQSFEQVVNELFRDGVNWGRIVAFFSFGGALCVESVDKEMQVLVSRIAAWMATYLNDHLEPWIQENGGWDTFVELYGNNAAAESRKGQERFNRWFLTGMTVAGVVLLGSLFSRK
Mcl1 Noxa PPI – disrupts binding of human Mcl-1 to Noxa peptide. TR-FRET Mcl-1/Noxa peptide binding, 2 h. Q07820. inhibition, % at 21.7 µM. hit rate 1.5% among 220,000;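 active = compounds that cut the protein-peptide binding signal by more than 50% relative to plate controls in a single-dose test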;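 note: His-tagged Mcl-1 with rhodamine Noxa BH3 peptide and terbium anti-His antibody; 0% = Mcl-1 plus Noxa peptide wells and 100% = peptide-only wells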
Bim-Mcl-1 – human Bim-Mcl-1 interaction inhibition | Bead-based flow cytometry, Bim peptide-Mcl-1 binding | hit rate 0.1% among 190,000 | inhibition, % at 10 µM | Q07820; in the data active = inhibition above about 40%;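 note: 0% = no compound tracer wells and 100% = peptide blocker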
GLD-1 RNA inh – GLD-1-TGE RNA interaction inhibition (C. elegans); Q17339; purified GLD-1 + fluorescein TGE RNA, fluorescence polarization; inhibition, % at 5.96 µM; hit rate 0.44% among 320,000; AID 2280;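 active = percent inhibition above a per-plate cutoff, the plate mean of test compounds plus 3 SD, cut at about 30% in these data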;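 note: 0% = DMSO wells with GLD-1 and probe and 100% = wells lacking GLD-1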
Target sequence (Q17339 whole entry, looked up): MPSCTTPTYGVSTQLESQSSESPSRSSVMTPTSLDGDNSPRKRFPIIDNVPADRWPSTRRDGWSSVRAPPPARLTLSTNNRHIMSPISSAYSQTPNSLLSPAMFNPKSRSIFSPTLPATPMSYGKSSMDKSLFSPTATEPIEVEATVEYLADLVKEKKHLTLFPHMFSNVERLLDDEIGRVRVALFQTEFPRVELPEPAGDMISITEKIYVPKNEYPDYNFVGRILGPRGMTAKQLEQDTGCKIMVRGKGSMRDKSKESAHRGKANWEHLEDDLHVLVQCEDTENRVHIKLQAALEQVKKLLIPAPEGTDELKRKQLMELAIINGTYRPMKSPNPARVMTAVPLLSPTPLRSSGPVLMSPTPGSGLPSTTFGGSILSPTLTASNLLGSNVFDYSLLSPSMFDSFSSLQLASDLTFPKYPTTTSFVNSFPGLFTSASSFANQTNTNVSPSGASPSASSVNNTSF
MCL1 BIM primary – inhibitors of human MCL1 binding to BIM-BH3 peptide. inhibition, % at 10.9 µM. hit rate 0.68% among 320,000. GST-MCL1 / FITC-Bim-BH3 fluorescence polarization. Q07820. AID 2057;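 active = inhibition above the mean inhibition of all tested compounds plus 3 SD, set per campaign, cut at about 40% in these data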;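 note: 0% = DMSO wells and 100% = unlabeled Bim-BH3 peptide control; higher means more loss of mP so more displacement of Bim peptide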
An asterisk follows results filed as active; / = not tested or not shown.

SMILES | Mcl1 Bid PPI | BCLXL inh | Mcl1 Noxa PPI | Bim-Mcl-1 | GLD-1 RNA inh | MCL1 BIM primary
Cn1cc(Br)c(NC(=O)/C=C/C(=O)O)n1 | 17.6 | 2.2 | 66.7* | / | 1.5 | -1.2
NC(=O)COc1c(-c2ccccc2)oc2ccccc2c1=O | 97.5* | 9.8 | 16.6 | 3.0 | 2.1 | 8.0
Cc1ccc(N(C(=O)c2csnn2)C(C(=O)NCc2ccccc2)c2ccccn2)cc1 (stereo unspecified) | / | 1.3 | / | / | -1.5 | -3.5
CC(=O)Nc1ccc(Cl)c(C(N)=O)c1 | 13.8 | -2.1 | 24.2 | -2.0 | 3.8 | -2.2
Nc1ccc(NC(=O)c2ccc(C(=O)Nc3ccc(N)cc3)cc2)cc1 | 61.5* | -8.2 | 22.7 | / | 0.1 | -0.2
Cc1ccc([N+](=O)[O-])cc1N=Nc1c(C)[nH]n(C(N)=S)c1=O | / | 4.5 | / | / | 0.3 | 6.6
CCC1(C)Cc2sc3c(=O)[nH]c(=S)[nH]c3c2CO1 (stereo unspecified) | -23.6 | 7.3 | 54.2* | -5.0 | -0.6 | 8.2
Cc1cc(Nc2ccc(O)cc2)ccc1N | / | 35.6* | / | / | 4.6 | 40.5*
CC(=O)c1ccc(NC(=O)CSc2ccsc2[N+](=O)[O-])cc1 | -34.5 | / | 86.9* | -2.0 | / | /
Cn1ncc(Cl)c1C(=O)Nc1cc(C(F)(F)F)ccc1F | -7.0 | 1.7 | -30.9 | -5.0 | 4.0 | -0.4
COc1ccc(NC(=O)c2sc3nc(-c4cccnc4)ccc3c2N)cc1OC | -8.0 | 48.0* | 14.1 | / | 13.1 | 34.9
CC12CCC(C(=O)Nc3ccccc3N3CCOCC3)(CC1=O)C2(C)C (stereo unspecified) | -8.1 | -0.6 | 3.6 | 1.0 | 1.9 | 4.3
COc1ccc(-c2cc(N)n(S(=O)(=O)c3ccc(C)cc3)n2)c(OC)c1 | -7.9 | 47.6* | 7.4 | 1.0 | -1.8 | 7.2
COc1ccc(-n2nc(C(=O)NCC(=O)N3CCN(Cc4ccccc4)CC3)c3ccccc3c2=O)cc1 | / | 5.6 | / | / | 1.4 | 0.2
Cc1cc(N2CCOCC2)n2cc(-c3ccccc3)nc2n1 | -13.2 | 7.3 | 16.4 | 2.0 | -4.9 | -0.5
C=CCOC(=O)C(=O)/C=C/c1coc2ccccc2c1=O | -5.5 | 51.5* | 4.9 | -1.0 | 63.4* | 46.5*
Cc1ccc(S(=O)(=O)CCNC(=O)Cc2ccccc2)cc1 | 95.7* | 5.3 | -2.4 | -2.0 | 5.3 | -0.7
Cc1ccccc1C(=O)Nc1nnc(SCC(=O)NC2CC2)s1 | / | 0.3 | / | / | 3.3 | 1.7
O=[N+]([O-])c1c(NCCO)cc(N2CCCCCC2)c2nonc12 | / | 4.8 | / | / | 8.1 | 1.3
O=C1N=C2N(CCN3CCCCC3)c3ccccc3N2/C1=C\c1ccc([N+](=O)[O-])o1 | 83.1* | / | 12.3 | 0.0 | / | /
C=CCN(CC=C)Cc1nc(N)nc(Nc2ccccc2C)n1 | -33.5 | -1.5 | -38.4 | 0.0 | 0.2 | -2.0
O=C(NCCN1CCOCC1)c1c[nH]c2ccc(S(=O)(=O)N3CCOCC3)cc2c1=O | 1.3 | 7.9 | 20.4 | -6.0 | 3.8 | -1.0
CC12CCC(C(=O)Nc3ccccc3-n3cccc3)(CC1=O)C2(C)C (stereo unspecified) | 75.8* | 5.6 | -2.0 | -3.0 | -1.8 | 6.8
O=C1S/C(=C\C=C\c2ccco2)C(=O)N1c1ccc(O)cc1 | -16.8 | 5.8 | 56.4* | -3.0 | 6.1 | 13.3
CCCc1nc2ccccc2c(C(=O)OCC(=O)Nc2c(C)n(C)n(-c3ccccc3)c2=O)c1CC | -4.8 | 1.9 | 19.8 | -11.0 | 4.5 | 10.9
SMILES | Mcl1 Bid PPI | BCLXL inh | Mcl1 Noxa PPI | Bim-Mcl-1 | GLD-1 RNA inh | MCL1 BIM primary
COc1ccc2nc(-c3ccccc3)cc(OC)c2c1 | 12.1 | 1.9 | 8.2 | -4.0 | 3.2 | -4.2
COc1ccc(Br)c2oc(S)cc(=O)c12 | -7.1 | 14.5 | 63.5* | -6.0 | -0.2 | 16.7
Cc1occc1C(=O)N=Nc1c(O)[nH]c2ccc(Br)cc12 | 35.7 | 5.7 | 51.3* | 16.0 | 2.3 | 8.8
Cc1cccn2c(=O)nc(SCC(=O)N3CC(C)OC(C)C3)nc12 (stereo unspecified) | / | 4.9 | / | / | -7.7 | 8.9
Cc1ccc(C(=O)N/C(=C/c2ccccc2)C(=O)NCc2ccncc2)cc1 | -5.4 | 0.6 | 3.8 | / | 5.8 | 1.9
OCCCc1nc2n(n1)C(c1ccccc1)C=C(c1ccccc1)N2 (stereo unspecified) | -25.8 | 24.3 | 7.1 | -1.0 | 19.0 | 28.4
COc1ccc(OC)c(NC(=O)CCN2CC(C)CC(C)C2)c1 (stereo unspecified) | / | -0.7 | / | / | -1.3 | -3.4
COc1ccc2nc3ccccc3nc2c1N | -85.7 | 12.8 | 55.2* | / | 5.6 | 10.6
CN1CCc2c(sc3c2C(=O)NC(c2cccc(OC(=O)c4cccs4)c2)N3)C1 (stereo unspecified) | -6.0 | -33.6 | 57.6* | -1.0 | -86.9 | -70.4
CCc1ccc(NS(=O)(=O)c2ccc3[nH]cc(C(=O)NCC4CCCO4)c(=O)c3c2)cc1 (stereo unspecified) | 54.3* | 4.2 | 16.2 | -4.0 | -5.0 | 4.2
O=C(NN1C(=O)/C(=C/C=C/c2ccco2)SC1=S)c1ccccc1O | 60.1* | 14.0 | 100.6* | / | -11.7 | 38.1
COc1ccccc1N1CCN(CC(=O)c2c[nH]c3ccccc23)CC1 | -56.8 | -13.8 | -14.5 | / | -5.8 | -10.8
CC(C)C(=O)NS(=O)(=O)c1ccc(NS(C)(=O)=O)cc1 | -7.8 | -0.1 | 8.9 | / | 2.7 | 1.0
O=C(NCC(O)c1ccccc1)Nc1cccs1 (stereo unspecified) | / | 10.8 | / | / | -4.2 | 11.7
CCCSc1cc(NCCOC(=O)CCC)c([N+](=O)[O-])c2nonc12 | -9.8 | 6.6 | 7.5 | 0.0 | 6.9 | 4.3
CCN(Cc1nc2ccccc2c(=O)[nH]1)C(=O)CN1C(=O)NC2(CCCCC2C)C1=O (stereo unspecified) | / | 4.9 | / | / | 5.8 | 2.3
COc1ccc(OC)c(NC(=O)CCN2CCCC(C)C2)c1 (stereo unspecified) | 51.5* | -2.2 | 32.2 | 0.0 | 14.1 | 1.7
CCOC(=O)CN(C(=O)CNC(=O)c1ccco1)C(C(=O)NC1CCCC1)c1ccccc1OCC (stereo unspecified) | -13.4 | 2.3 | 7.5 | -1.0 | 13.8 | 4.5
CCOC(=O)c1cc2c(=O)n3ccccc3nc2n(Cc2ccco2)c1=NC(=O)c1cccnc1 | -71.1 | 15.7 | 50.8* | 3.0 | 6.9 | 18.2
Cc1nc2ccc(NC(=O)NC(=O)c3c(Cl)cccc3Cl)cc2o1 | -6.7 | 43.1* | -13.2 | / | 2.1 | 3.5
C=C(C)C(=O)Nc1cccc(C2=NOC3(C2)C[C@@H](C(N)=O)N(C(=O)/C=C/CC)C3)c1 (stereo partly specified) | -154.6 | -8.3 | 2.5 | / | 4.1 | -22.8
Cn1c2c(c3cc([N+](=O)[O-])ccc31)CCCC2 | / | 0.9 | / | / | 9.8 | -4.0
COc1cc(/C=C(\C#N)c2nc(-c3cc4ccccc4oc3=O)cs2)ccc1O | 63.8* | 1.6 | 58.8* | -1.0 | -6.8 | 3.2
COc1cccc(CN2CCN(Cc3cc(OC)c(OC)cc3OC)CC2)c1 | / | 6.4 | / | / | -0.4 | 5.0
Nc1ccc(Br)c2c1C(=O)c1ccccc1C2=O | -4.8 | 46.2* | 35.9 | 1.0 | 16.2 | 40.4*

Assay outcomes: PubChem, several laboratories
